# In the supplement of paper PMC10849652:
# The full data set covers some 7,900 targets. This sample favours those with a hit. About 0.6% of all pairs of compound and target were hits. Values without a mark were called inactive.
# Columns and labels:
# Assay in all cases: log2 fold change, soluble protein after heating vs DMSO (PISA); higher = thermal stabilisation; K562 cells, 10 uM, 30 min; active = over 0.2 and 3.5 SD of the protein, either way, in both replicates (recomputed)
# [1] = compound: CN1CCN(CCOc2cc(OC3CCOCC3)c3c(Nc4c(Cl)ccc5c4OCO5)ncnc3c2)CC1 [saracatinib]
# Method in brief: (§1)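 Thermal stability values are relative to control samples and come from duplicates. They are expressed as log2 fold changes. For measurement, K562 cells (2×10^6 cells/mL) received 10 μM compound for 30 min, and aliquots were heated for 3 min over 48°C-58°C, pooled, and extracted at 4°C in PBS with 0.5% NP-40. Soluble protein, the supernatant after 21,000xg for 90 min, was quantified by TMTpro 16plex LC-MS/MS with equalised channel sums.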
# [2] = compound: CN1CCN(c2nc(C3=C(c4c[nH]c5ccccc45)C(=O)NC3=O)c3ccccc3n2)CC1 [sotrastaurin]
# Method in brief: as §1
# [3] = compound: CN1CC[C@H](c2c(O)cc(O)c3c(=O)cc(-c4ccccc4Cl)oc23)[C@H](O)C1 [alvocidib]
# Method in brief: as §1
# [4] = compound: CN1CCc2c(c3ccccc3n2Cc2ccc(C(=O)NO)cc2)C1 [Tubastatin A]
# Method in brief: as §1
# [5] = compound: CNC(=O)C1=CC=CC=C1NC2=NC(=NC=C2Cl)NC3=C(C=C(C=C3)N4CCOCC4)OC
# Method in brief: as §1
# [6] = compound: CNC(=O)c1ccc(Nc2ncc(C(F)(F)F)c(NCc3nccnc3N(C)S(C)(=O)=O)n2)cc1 [defactinib]
# Method in brief: as §1
# [7] = compound: CNCc1ccc(-c2[nH]c3cc(F)cc4c3c2CCNC4=O)cc1 [rucaparib]
# Method in brief: as §1
# [8] = compound: CNc1nc(-c2ccc3c(N)n[nH]c3c2)cc(N2C[C@@H](C(=O)NC3CCCCC3)CC[C@H]2C)n1
# Method in brief: as §1
# [9] = compound: COC(=O)N[C@@H](C)CNc1nccc(-c2cn(C(C)C)nc2-c2cc(Cl)cc(NS(C)(=O)=O)c2F)n1 [encorafenib]
# Method in brief: as §1
# [10] = compound: COC(=O)[C@H](CCSC)NC(=O)C1=C(C=C(C=C1)NC[C@H](CS)N)C2=CC=CC=C2
# Method in brief: as §1
# Chain of UniProt Q06609 (Q06609 whole entry, looked up): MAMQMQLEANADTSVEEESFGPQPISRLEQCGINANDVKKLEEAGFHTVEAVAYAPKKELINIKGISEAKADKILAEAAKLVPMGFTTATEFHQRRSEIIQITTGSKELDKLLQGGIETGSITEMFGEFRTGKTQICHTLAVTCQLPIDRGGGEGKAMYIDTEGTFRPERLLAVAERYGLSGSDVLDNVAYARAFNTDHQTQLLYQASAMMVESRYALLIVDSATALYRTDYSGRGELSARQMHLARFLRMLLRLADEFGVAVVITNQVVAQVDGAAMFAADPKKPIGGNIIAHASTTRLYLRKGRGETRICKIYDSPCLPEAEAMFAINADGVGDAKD
# Chain of UniProt O75792 (O75792 whole entry, looked up): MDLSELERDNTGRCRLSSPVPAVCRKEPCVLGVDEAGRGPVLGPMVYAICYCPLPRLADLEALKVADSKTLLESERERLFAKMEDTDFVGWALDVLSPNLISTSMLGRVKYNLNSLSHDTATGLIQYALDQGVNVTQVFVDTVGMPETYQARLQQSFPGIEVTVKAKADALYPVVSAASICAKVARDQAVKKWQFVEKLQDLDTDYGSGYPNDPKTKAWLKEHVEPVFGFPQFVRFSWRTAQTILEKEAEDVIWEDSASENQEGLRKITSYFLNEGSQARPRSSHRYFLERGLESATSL
# Chain of UniProt P63208 (P63208 whole entry, looked up): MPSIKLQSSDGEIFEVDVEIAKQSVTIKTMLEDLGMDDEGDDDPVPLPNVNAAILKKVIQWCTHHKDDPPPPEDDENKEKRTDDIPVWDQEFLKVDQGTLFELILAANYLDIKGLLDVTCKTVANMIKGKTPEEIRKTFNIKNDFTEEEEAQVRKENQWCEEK
# Chain of UniProt O00584 (O00584 whole entry, looked up): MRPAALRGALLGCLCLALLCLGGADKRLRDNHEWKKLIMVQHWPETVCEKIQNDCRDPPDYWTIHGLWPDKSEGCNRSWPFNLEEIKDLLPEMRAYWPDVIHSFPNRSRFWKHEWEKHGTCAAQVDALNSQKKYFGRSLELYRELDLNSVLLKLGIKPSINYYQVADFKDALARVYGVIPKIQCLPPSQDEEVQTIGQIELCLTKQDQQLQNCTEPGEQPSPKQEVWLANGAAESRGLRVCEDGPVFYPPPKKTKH
# Chain of UniProt Q96IZ7 (Q96IZ7 whole entry, looked up): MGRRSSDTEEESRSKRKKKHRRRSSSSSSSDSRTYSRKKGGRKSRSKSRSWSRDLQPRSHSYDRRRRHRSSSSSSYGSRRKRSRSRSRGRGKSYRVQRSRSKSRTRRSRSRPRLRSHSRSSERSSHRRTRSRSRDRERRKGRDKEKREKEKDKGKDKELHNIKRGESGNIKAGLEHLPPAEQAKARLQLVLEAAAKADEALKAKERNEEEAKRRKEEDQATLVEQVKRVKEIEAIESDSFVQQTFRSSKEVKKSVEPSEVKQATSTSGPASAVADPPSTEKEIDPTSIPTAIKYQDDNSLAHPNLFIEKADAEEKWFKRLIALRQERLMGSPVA
# Chain of UniProt Q99719 (Q99719 whole entry, looked up): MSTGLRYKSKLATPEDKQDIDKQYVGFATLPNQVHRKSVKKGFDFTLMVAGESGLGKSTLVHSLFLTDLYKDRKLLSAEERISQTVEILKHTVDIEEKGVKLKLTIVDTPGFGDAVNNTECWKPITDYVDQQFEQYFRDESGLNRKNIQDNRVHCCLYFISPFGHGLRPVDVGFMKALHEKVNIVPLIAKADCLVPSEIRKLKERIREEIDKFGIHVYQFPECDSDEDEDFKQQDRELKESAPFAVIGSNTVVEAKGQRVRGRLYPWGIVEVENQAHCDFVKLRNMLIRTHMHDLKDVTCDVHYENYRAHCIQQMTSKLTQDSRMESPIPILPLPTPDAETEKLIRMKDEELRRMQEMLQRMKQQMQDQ
# Chain of UniProt Q15436 (Q15436 whole entry, looked up): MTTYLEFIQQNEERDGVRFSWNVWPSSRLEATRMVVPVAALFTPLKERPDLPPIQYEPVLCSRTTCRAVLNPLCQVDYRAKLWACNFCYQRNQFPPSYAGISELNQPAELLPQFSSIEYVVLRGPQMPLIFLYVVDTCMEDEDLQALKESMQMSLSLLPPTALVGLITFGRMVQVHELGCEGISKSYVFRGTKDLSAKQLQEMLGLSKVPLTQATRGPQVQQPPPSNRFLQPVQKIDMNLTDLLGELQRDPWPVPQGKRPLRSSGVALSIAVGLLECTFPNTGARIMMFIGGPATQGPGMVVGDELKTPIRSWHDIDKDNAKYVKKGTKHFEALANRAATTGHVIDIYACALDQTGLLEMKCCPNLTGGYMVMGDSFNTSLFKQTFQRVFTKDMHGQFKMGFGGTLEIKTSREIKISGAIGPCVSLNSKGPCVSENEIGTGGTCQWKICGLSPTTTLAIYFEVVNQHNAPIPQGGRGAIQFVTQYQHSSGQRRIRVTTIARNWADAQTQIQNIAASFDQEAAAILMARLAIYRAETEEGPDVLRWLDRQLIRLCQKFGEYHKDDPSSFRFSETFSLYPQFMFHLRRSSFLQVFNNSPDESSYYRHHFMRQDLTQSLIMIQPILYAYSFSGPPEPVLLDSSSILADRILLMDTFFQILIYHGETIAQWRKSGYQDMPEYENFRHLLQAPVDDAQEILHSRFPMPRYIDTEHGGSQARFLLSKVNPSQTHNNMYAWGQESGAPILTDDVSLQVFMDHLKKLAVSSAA
# Chain of UniProt Q8WWV3 (Q8WWV3 whole entry, looked up): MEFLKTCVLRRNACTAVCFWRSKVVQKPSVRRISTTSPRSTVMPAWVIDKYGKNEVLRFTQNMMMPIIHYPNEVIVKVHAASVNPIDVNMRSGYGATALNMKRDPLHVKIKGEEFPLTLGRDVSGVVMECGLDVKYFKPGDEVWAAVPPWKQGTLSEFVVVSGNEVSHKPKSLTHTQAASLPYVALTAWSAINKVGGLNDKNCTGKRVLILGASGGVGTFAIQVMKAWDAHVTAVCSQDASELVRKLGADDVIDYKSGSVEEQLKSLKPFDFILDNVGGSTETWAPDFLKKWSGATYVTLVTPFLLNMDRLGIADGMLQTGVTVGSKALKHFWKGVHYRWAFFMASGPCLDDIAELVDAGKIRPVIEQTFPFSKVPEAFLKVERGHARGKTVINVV
# Chain of UniProt Q92878 (Q92878 whole entry, looked up): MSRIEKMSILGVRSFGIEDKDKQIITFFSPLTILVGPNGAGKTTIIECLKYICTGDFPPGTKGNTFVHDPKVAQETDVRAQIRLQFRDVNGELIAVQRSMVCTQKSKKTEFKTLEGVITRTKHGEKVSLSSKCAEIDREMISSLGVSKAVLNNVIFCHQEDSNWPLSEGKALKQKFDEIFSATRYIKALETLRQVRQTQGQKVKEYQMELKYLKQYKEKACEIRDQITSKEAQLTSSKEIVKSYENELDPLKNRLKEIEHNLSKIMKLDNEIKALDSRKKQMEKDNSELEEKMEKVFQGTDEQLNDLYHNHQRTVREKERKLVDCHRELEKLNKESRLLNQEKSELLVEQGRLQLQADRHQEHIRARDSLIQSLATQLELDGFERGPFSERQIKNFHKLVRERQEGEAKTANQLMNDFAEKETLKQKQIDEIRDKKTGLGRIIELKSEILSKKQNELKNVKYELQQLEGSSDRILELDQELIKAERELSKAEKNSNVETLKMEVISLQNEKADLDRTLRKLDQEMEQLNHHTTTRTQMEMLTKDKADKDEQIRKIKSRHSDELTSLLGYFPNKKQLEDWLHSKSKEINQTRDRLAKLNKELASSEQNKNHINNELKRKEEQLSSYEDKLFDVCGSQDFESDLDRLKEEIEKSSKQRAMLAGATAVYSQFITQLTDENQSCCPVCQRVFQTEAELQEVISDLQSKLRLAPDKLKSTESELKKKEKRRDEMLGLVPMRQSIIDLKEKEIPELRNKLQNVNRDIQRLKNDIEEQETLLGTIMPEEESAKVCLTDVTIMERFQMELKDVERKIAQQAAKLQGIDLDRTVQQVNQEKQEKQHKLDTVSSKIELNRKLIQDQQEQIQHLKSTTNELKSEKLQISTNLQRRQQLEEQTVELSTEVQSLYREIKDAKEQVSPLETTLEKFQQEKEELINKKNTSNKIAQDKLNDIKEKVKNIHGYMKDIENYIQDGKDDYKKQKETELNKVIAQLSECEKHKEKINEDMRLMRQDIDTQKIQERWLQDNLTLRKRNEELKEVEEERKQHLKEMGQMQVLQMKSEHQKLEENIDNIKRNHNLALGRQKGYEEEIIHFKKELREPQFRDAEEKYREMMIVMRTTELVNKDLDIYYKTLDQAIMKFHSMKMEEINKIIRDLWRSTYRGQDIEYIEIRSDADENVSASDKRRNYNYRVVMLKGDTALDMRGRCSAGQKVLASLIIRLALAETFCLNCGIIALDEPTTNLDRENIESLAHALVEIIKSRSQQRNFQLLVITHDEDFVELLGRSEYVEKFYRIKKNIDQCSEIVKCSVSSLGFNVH
# Chain of UniProt Q9BVS4 (Q9BVS4 whole entry, looked up): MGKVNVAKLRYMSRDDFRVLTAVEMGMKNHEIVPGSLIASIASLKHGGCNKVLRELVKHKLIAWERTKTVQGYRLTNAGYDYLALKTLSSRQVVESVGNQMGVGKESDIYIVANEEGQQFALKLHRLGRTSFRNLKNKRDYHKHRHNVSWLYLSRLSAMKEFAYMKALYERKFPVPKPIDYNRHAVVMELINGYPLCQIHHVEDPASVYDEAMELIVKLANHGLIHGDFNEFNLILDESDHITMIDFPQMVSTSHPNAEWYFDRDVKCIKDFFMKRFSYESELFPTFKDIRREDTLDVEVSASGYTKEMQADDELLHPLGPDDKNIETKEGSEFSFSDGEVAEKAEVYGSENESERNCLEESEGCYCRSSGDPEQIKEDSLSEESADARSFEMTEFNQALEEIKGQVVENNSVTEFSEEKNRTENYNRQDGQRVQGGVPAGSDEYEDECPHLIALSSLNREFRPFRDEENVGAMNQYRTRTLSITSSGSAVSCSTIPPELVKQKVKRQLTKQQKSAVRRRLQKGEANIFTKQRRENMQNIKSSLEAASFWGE
# Chain of UniProt Q15382 (Q15382 whole entry, looked up): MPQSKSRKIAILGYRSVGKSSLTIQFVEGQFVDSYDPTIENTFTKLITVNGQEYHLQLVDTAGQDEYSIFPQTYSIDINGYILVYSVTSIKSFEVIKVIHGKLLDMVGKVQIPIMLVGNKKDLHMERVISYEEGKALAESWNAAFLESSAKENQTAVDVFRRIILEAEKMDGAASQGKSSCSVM
Target,log2 fold change [1],log2 fold change [2],log2 fold change [3],log2 fold change [4],log2 fold change [5],log2 fold change [6],log2 fold change [7],log2 fold change [8],log2 fold change [9],log2 fold change [10]
RSF1 (UniProt Q96T23),0,-0.209,-0.188,0.181,0.035,-0.407 (active),0.026,0.048,0.029,-0.086
SCAMP2 (UniProt H3BUB6),-0.149,0.171,0.253,-0.056,-0.043,0.088,0.072,-0.155,-0.311,0.096
RTF2 (UniProt Q9BY42),-0.021,-0.007,-0.01,0.099,0.083,-0.151,0.027,-0.142,0.058,-0.045
RSRC2 (UniProt Q7L4I2),0.015,0.049,0.055,-0.055,-0.125,-0.048,-0.004,-0.016,-0.005,0.024
RRAGB (UniProt Q5VZM2),0.076,0.028,-0.029,-0.03,-0.01,-0.075,-0.009,-0.009,0.06,0.084
RB1CC1 (UniProt Q8TDY2),-0.065,-0.108,-0.025,0.117,-0.051,-0.042,0.09,0.049,-0.104,-0.025
SKP1 (UniProt P63208),0.157,-0.023,-0.032,0.002,0.165,0.066,-0.051,0.028,-0.005,0.072
SEC23A (UniProt Q15436),0.133,0.008,-0.066,-0.008,-0.019,-0.078,0.296 (active),0.037,-0.171,-0.035
RIC8A isoform 3 (UniProt Q9NPQ8),0.008,-0.223,-0.157,0.108,-0.096,-0.175,0.198,-0.087,0.287,-0.12
RHEB (UniProt Q15382),0.047,0.04,-0.008,-0.054,-0.032,0.002,-0.084,-0.011,0.025,0
RNASEH2A (UniProt O75792),-0.071,0.029,-0.107,0.033,0.029,0.117,0.018,0.033,-0.003,0.096
SLBP (UniProt Q14493),-0.083,-0.077,-0.091,0.117,0.113,-0.128,-0.158,0.02,0.113,0
RAD51 (UniProt Q06609),-0.013,0.004,-0.002,0.099,0.337 (active),0.027,-0.035,-0.011,0.005,-0.041
RTN4IP1 (UniProt Q8WWV3),-0.264,0.43,-0.27,0.611 (active),-0.066,-0.157,-0.178,-0.069,0.02,0.007
RPS6KA1 isoform 2 (UniProt Q15418),0.02,-0.067,-0.012,0.005,-0.088,-0.258,-0.108,-0.101,-0.018,-0.015
RGS10 (UniProt O43665),0.033,-0.023,-0.042,0.049,0.014,-0.11,0.038,0,-0.001,-0.002
RAD50 isoform 2 (UniProt Q92878),0.012,-0.024,-0.084,-0.025,0,-0.103,0.006,0.006,0.008,-0.019
RCOR3 isoform 3 (UniProt Q9P2K3),-0.142,-0.011,-0.15,0.142,-0.019,-0.073,0.075,-0.044,0.026,-0.062
RNASET2 (UniProt O00584),0.009,0.01,0.077,0.003,-0.031,-0.004,-0.163,-0.067,0.015,-0.002
RB1 (UniProt P06400),0.026,-0.038,-0.885 (active),0.061,0.026,-0.176,-0.195,0.016,0.006,0.019
RPS16 (UniProt P62249),-0.085,0.004,0.193,0.05,0.108,0.185,0.126,0.056,0.033,0.004
RRP36 (UniProt Q96EU6),-0.021,-0.067,0.211,0.17,0.073,0.351,0.057,0.007,0.092,0.05
RIOK2 (UniProt Q9BVS4),-0.073,0.033,0.169,0.067,0.195,0.138,0.014,0.069,0.05,-0.009
SCAF8 isoform 2 (UniProt Q9UPN6),-0.078,-0.09,-0.167,0.006,-0.085,-0.083,0.004,0.016,0.018,-0.06
RRP9 (UniProt O43818),0.08,0.044,0.057,0,-0.069,-0.075,0.019,-0.094,-0.005,0.042
SEPTIN5 (UniProt Q99719),0.051,0.001,-0.042,-0.035,-0.022,0.008,-0.036,0.003,-0.007,-0.006
RPS12 (UniProt P25398),-0.014,-0.023,0.123,0.017,0.049,0.092,0.12,-0.008,0.02,0.015
SDCBP (UniProt O00560),-0.012,0.021,-0.096,0.025,0.007,0.042,0.117,-0.541 (active),0.06,-0.001
RAF1 isoform 2 (UniProt P04049),-0.029,-0.167,-0.105,-0.036,0.078,-0.075,0.125,0.176,0.737 (active),-0.069
RSRC1 (UniProt Q96IZ7),0.04,0.042,-0.027,0.018,-0.215 (active),-0.018,-0.04,-0.004,0.023,0.052
